Reference: PubChem BioAssay (NCI)
About 83,000 compounds went through this panel and 20% of them were active in at least one assay; those are over-represented in the sample as a whole.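 Step 1: grow cells in 96-well plates. Step 2: add test compound at a single concentration. Step 3: incubate 48 h. Step 4: record percent growth.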 Calls of active or inactive are those of the source. Rule for the calls: active = growth percent below 10; inactive = the rest.

What was measured:
Assay in all cases: NCI-60 one-dose screen, 48 h (100 = growth as untreated, 0 = no growth, -100 = all killed)
K-562 leukemia = conditions: 10 µM
MDA-MB-231 breast = conditions: 10 µM
U251 CNS = conditions: 10 µM
LOX IMVI melanoma = conditions: 10 µM
EKVX NSCLC = conditions: 10 µM
UO-31 renal = conditions: 10 µM
MOLT-4 leukemia = conditions: 10 µM
SR leukemia = conditions: 10 µM
OVCAR-5 ovarian = conditions: 10 µM
HS 578T breast = conditions: 10 µM
SW-620 colon = conditions: 10 µM
HCT-116 colon = conditions: 10 µM
HCC-2998 colon = conditions: 10 µM
KM12 colon = conditions: 10 µM
MDA-MB-468 breast = conditions: 10 µM unless noted
HOP-92 NSCLC = conditions: 10 µM
SK-MEL-28 melanoma = conditions: 10 µM
CCRF-CEM leukemia = conditions: 10 µM
CAKI-1 renal = conditions: 10 µM

Measured: growth

CN(C)CCc1cn(C2CCC2)c2cccc(O)c12
inactive: MDA-MB-231 breast 76% | U251 CNS 65.7% | LOX IMVI melanoma 50.4% | EKVX NSCLC 94.9% | UO-31 renal 47.8% | MOLT-4 leukemia 57.2% | SR leukemia 52.8% | OVCAR-5 ovarian 79.8% | HS 578T breast 47.7% | SW-620 colon 23% | HCT-116 colon 31.6% | KM12 colon 76.1% | MDA-MB-468 breast 44.6%
active: K-562 leukemia 1.37% | HCC-2998 colon -46.1%

O=C(/C=C/c1ccc(F)cc1)c1nc2ccccc2n1Cc1ccc(Br)cc1
active: HOP-92 NSCLC -51.5% | K-562 leukemia -12.7% | SK-MEL-28 melanoma -58.4% | EKVX NSCLC -91.5% | UO-31 renal -92.5% | CCRF-CEM leukemia -1.81% | MOLT-4 leukemia -13.4% | SR leukemia -19.5% | HCT-116 colon -79.4% | HCC-2998 colon -97.6% | KM12 colon -25.3% | MDA-MB-468 breast -90.8%

COc1cc(OC)c(/C=C/C(=O)c2nc3ccccc3n2Cc2ccc(F)cc2)c(OC)c1
inactive: HOP-92 NSCLC 50.2% | K-562 leukemia 81.9% | SK-MEL-28 melanoma 92.8% | UO-31 renal 82.7% | MOLT-4 leukemia 44.7% | SR leukemia 74.3% | HCT-116 colon 74.8% | HCC-2998 colon 105% | KM12 colon 91.4% | MDA-MB-468 breast 80.1%

COc1cc2cc(C(=O)N3C[C@@H](CCl)c4c3cc(OC(=O)N3CCN(C(=O)CCC(=O)N5CCN(C)CC5)[C@@H]5CSSC[C@@H]53)c3ccccc43)[nH]c2c(OC)c1OC
active: K-562 leukemia -17.8% | MDA-MB-231 breast -94.2% | LOX IMVI melanoma -100% | EKVX NSCLC -84.6% | UO-31 renal -65.2% | MOLT-4 leukemia 0.371% | SR leukemia -12.9% | OVCAR-5 ovarian -35.6% | HS 578T breast -15.6% | SW-620 colon -23.4% | HCT-116 colon -77.5% | HCC-2998 colon -99.1% | KM12 colon -74.6% | MDA-MB-468 breast -91.5%
inactive: HOP-92 NSCLC 19.3% | CCRF-CEM leukemia 25.2%

O=C(/C=C/c1cccc(Br)c1)c1nc2ccccc2n1Cc1ccc(Br)cc1
active: HOP-92 NSCLC -48.8% | K-562 leukemia -2.19% | EKVX NSCLC -54.8% | UO-31 renal -57.3% | CCRF-CEM leukemia -15.6% | MOLT-4 leukemia -6.66% | SR leukemia -12.4% | HCT-116 colon -96% | HCC-2998 colon -94.7% | KM12 colon 6.51% | MDA-MB-468 breast -58.5%
inactive: CAKI-1 renal 16.6%

CC(=C\C(=O)Oc1ccc2c3c1OC1C(O)CCC4(O)C(C2)N(CC2CCC2)CCC314)/C=C1\CCCc2ccccc21 (centres undefined)
inactive: HOP-92 NSCLC 34.2% | K-562 leukemia 19.7% | MDA-MB-231 breast 75.3% | UO-31 renal 33.8% | MOLT-4 leukemia 31.1% | HS 578T breast 59.8% | SW-620 colon 28.4% | HCT-116 colon 28.6% | HCC-2998 colon 31.2% | KM12 colon 40.5%
active: LOX IMVI melanoma 5.47% | MDA-MB-468 breast -15.4%

COC(=O)C[C@](O)(CCC(C)C)C(=O)O[C@H]1C(OC)=C[C@@]23CCCN2CCc2cc4c(cc2[C@@H]13)OCO4
active: K-562 leukemia 4.01% | MDA-MB-231 breast -30.3% | U251 CNS -25.2% | LOX IMVI melanoma -82.4% | UO-31 renal -25.3% | CCRF-CEM leukemia -5.42% | MOLT-4 leukemia -5.07% | SR leukemia -26.7% | OVCAR-5 ovarian -20.4% | HS 578T breast -25.8% | SW-620 colon -27.9% | HCT-116 colon -20.4% | HCC-2998 colon -62.4% | KM12 colon -22.3% | MDA-MB-468 breast -39.7%

O=C(/C=C/c1ccc(Cl)cc1Cl)c1nc2ccccc2n1Cc1ccc(Br)cc1
inactive: HOP-92 NSCLC 65.8% | K-562 leukemia 53.5% | U251 CNS 45% | SK-MEL-28 melanoma 89.5% | UO-31 renal 50.9% | CAKI-1 renal 65.1% | MOLT-4 leukemia 15.4% | SR leukemia 14.4% | OVCAR-5 ovarian 98% | HCT-116 colon 25.8% | HCC-2998 colon 70.4% | KM12 colon 82.7% | MDA-MB-468 breast 48.9%

COc1ccc(OC)c(/C=C/C(=O)c2nc3ccccc3n2Cc2ccc(F)cc2)c1
active: HOP-92 NSCLC -11% | K-562 leukemia 0.885% | EKVX NSCLC -62.1% | UO-31 renal -43.9% | MOLT-4 leukemia -6.12% | SR leukemia -8.46% | OVCAR-5 ovarian -43% | HCT-116 colon -91.1% | HCC-2998 colon -93.6% | KM12 colon -20.9% | MDA-MB-468 breast -57.3%

C#CC[Se]C(=O)c1ccc(C(=O)[Se]CC#C)s1
inactive: HOP-92 NSCLC 157% | K-562 leukemia 89.6% | MDA-MB-231 breast 95% | LOX IMVI melanoma 93.1% | UO-31 renal 47.8% | MOLT-4 leukemia 101% | SR leukemia 26.8% | HS 578T breast 92.4% | SW-620 colon 98.2% | HCT-116 colon 14% | HCC-2998 colon 94.7% | KM12 colon 42.8% | MDA-MB-468 breast 64.5%

CC(C)C[C@H](NC(=O)CNC(=O)C[C@H]1O[C@@H]2OC3(C)CC[C@H]4[C@H](C)CC[C@@H]([C@H]1C)[C@@]24OO3)B(O)O
active: HOP-92 NSCLC -20.1% | K-562 leukemia 4% | MDA-MB-231 breast -68% | LOX IMVI melanoma -86.4% | SK-MEL-28 melanoma -38.5% | CCRF-CEM leukemia -9.96% | MOLT-4 leukemia 1.81% | OVCAR-5 ovarian -28.3% | HS 578T breast 7.9% | SW-620 colon 1.51% | HCT-116 colon -72.3% | HCC-2998 colon -95.1% | KM12 colon -15.4% | MDA-MB-468 breast -60.8%
inactive: UO-31 renal 15.5% | CAKI-1 renal 19.2% | SR leukemia 28.7%

CC12OOC(C)(OO1)C2CCC(=O)NCCCNc1ccnc2cc(Cl)ccc12 (centres undefined)
inactive: MDA-MB-231 breast 82.7% | SK-MEL-28 melanoma 72% | MOLT-4 leukemia 34.6% | HS 578T breast 103% | SW-620 colon 18.9% | HCC-2998 colon 106% | KM12 colon 86.4%
active: HOP-92 NSCLC 4.9% | K-562 leukemia 4.06% | LOX IMVI melanoma -92.8% | UO-31 renal -99.4% | SR leukemia -36.1% | HCT-116 colon 3.56% | MDA-MB-468 breast -52.7%

CC[C@]12C=CCN3CC[C@@]4(c5ccc(OC)cc5N(C)[C@H]4[C@@](O)(C(=O)OC)[C@@H]1OC(=O)CCCC[P+](c1ccc(C)cc1)(c1ccc(C)cc1)c1ccc(C)cc1)[C@@H]32
inactive: SR leukemia 25.8%
active: HOP-92 NSCLC -77.9% | K-562 leukemia 0.797% | MDA-MB-231 breast -97.2% | LOX IMVI melanoma -94.5% | UO-31 renal -96% | CAKI-1 renal -95.2% | CCRF-CEM leukemia -72.4% | MOLT-4 leukemia -25% | OVCAR-5 ovarian -96% | HS 578T breast -69.9% | SW-620 colon -88.1% | HCT-116 colon -93.5% | HCC-2998 colon -85.8% | KM12 colon -73.6% | MDA-MB-468 breast -92.5%

COc1cc(OC)c(S(=O)(=O)N(CCCl)CCCl)cc1C(=O)/C=C/c1ccc(C)cc1
active: LOX IMVI melanoma -24%
inactive: HOP-92 NSCLC 70.5% | K-562 leukemia 70.9% | MDA-MB-231 breast 35% | UO-31 renal 55.6% | CAKI-1 renal 65.3% | MOLT-4 leukemia 82.4% | SR leukemia 53.6% | OVCAR-5 ovarian 91.7% | HS 578T breast 56.8% | SW-620 colon 82.8% | HCT-116 colon 58% | HCC-2998 colon 93.6% | KM12 colon 81.1% | MDA-MB-468 breast 68.6%

O=C(/C=C/c1ccccc1)c1nc2ccccc2n1Cc1ccc(Br)cc1
active: HOP-92 NSCLC -54% | K-562 leukemia -17.2% | U251 CNS -92.9% | UO-31 renal -94.9% | CAKI-1 renal -19.2% | MOLT-4 leukemia -12% | SR leukemia -19.5% | HCT-116 colon -88.1% | HCC-2998 colon -97.3% | KM12 colon -32.5% | MDA-MB-468 breast -93.1%

CC1=C(C=O)C2=C(C)C3(CC3)[C@@](C)(O)C(=O)C2=C1
inactive: HOP-92 NSCLC 18.5% | EKVX NSCLC 68% | UO-31 renal 11.2% | CCRF-CEM leukemia 18% | OVCAR-5 ovarian 36.7% | HS 578T breast 36.3% | HCC-2998 colon 17.2% | KM12 colon 16.3%
active: MDA-MB-231 breast -43.4% | LOX IMVI melanoma -76.1% | SW-620 colon -15.8% | HCT-116 colon -34.7% | MDA-MB-468 breast -33.8%

COC(=O)C[C@](O)(CCCC(C)C)C(=O)O[C@H]1C(OC)=C[C@@]23CCCN2CCc2cc4c(cc2[C@@H]13)OCO4
active: K-562 leukemia 3.55% | MDA-MB-231 breast 7.43% | LOX IMVI melanoma -66.6% | SK-MEL-28 melanoma -24.3% | UO-31 renal 6.22% | CAKI-1 renal -3.49% | MOLT-4 leukemia 1.41% | SR leukemia -24.8% | OVCAR-5 ovarian 5.45% | HS 578T breast -4.94% | SW-620 colon -10.5% | HCT-116 colon -7.84% | HCC-2998 colon -36.4% | KM12 colon 0.453% | MDA-MB-468 breast -27.4%

O=C(/C=C/c1ccccc1)c1nc2ccccc2n1Cc1ccc(F)cc1
active: HOP-92 NSCLC -28.4% | K-562 leukemia -8.55% | U251 CNS -73.6% | SK-MEL-28 melanoma -26.4% | UO-31 renal -78.5% | CCRF-CEM leukemia -23.7% | MOLT-4 leukemia -4.66% | SR leukemia -16.4% | HCT-116 colon -87.4% | HCC-2998 colon -95.8% | KM12 colon -41.3%

O=C(NCCCCC(c1ccc(F)cc1)c1ccc(F)cc1)Nc1ccc([N+](=O)[O-])c(C(F)(F)F)c1
inactive: SK-MEL-28 melanoma 16.5% | OVCAR-5 ovarian 11.8%
active: HOP-92 NSCLC -36.2% | MDA-MB-231 breast -70% | LOX IMVI melanoma -73.8% | UO-31 renal 0% | CCRF-CEM leukemia -38.8% | HS 578T breast -3.33% | SW-620 colon 8.81% | HCT-116 colon -58.2% | HCC-2998 colon 7.86% | KM12 colon 2.48% | MDA-MB-468 breast -31.7%
